Data as given in PubChem BioAssay (NCI).
About 83,000 compounds went through this panel and 20% of them were active in at least one assay; those are over-represented in the sample as a whole.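 Single-dose data. Exposure time 48 hours. Values below 10 considered active.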 A number with no mark means an inactive call. Activity calls are given as the source filed them.

Legend:
Assay in all cases: NCI-60 one-dose screen, 48 h (100 = growth as untreated, 0 = no growth, -100 = all killed)
Details in all cases: 10 µM unless noted
T-47D breast = test system: T-47D breast
BT-549 breast = test system: BT-549 breast
MDA-MB-435 melanoma = test system: MDA-MB-435 melanoma
SW-620 colon = test system: SW-620 colon
MCF7 breast = test system: MCF7 breast
HCT-116 colon = test system: HCT-116 colon
HCC-2998 colon = test system: HCC-2998 colon
KM12 colon = test system: KM12 colon

Row | SMILES | growth (T-47D breast) | growth (BT-549 breast) | growth (MDA-MB-435 melanoma) | growth (SW-620 colon) | growth (MCF7 breast) | growth (HCT-116 colon) | growth (HCC-2998 colon) | growth (KM12 colon)
1 | CCN(CC)CCN1C(=O)c2c(c(C)c3c(oc4ccc(OC)cc43)c2C)C1=O | 110% | 116% | 104% | 92.2% | 94.8% | 83.7% | 100% | 99.5%
2 | CC1=CC(c2ccco2)=C2C(N)=NNC2N1 (stereo not given) | 85.1% | 100% | 101% | 102% | 91% | 100% | 99.2% | 105%
3 | C#CC#CC#CC#CC#CC#CC#CC#CCC1OC[C@H](COC(=O)O[C@@H](C(=O)O[C@H]2C[C@@]3(O)[C@@H](OC(=O)c4ccccc4)[C@@H]4[C@]5(OC(C)=O)CO[C@@H]5C[C@H](O)[C@@]4(C)C(=O)[C@H](OC(C)=O)C(=C2C)C3(C)C)[C@@H](NC(=O)c2ccccc2)c2ccccc2)O1 (stereo not given in full) | 41.3% | 26.4% | -48% (active) | 27.7% | 25% | 14.2% | 10.4% | 10.8%
4 | Cc1nc2cc(O)c(O)cc2cc1Oc1ccc(NC(=O)Nc2ccc(Cl)c(Cl)c2)cc1 | 62.2% | 82.2% | 54.2% | 49.3% | 76.2% | 44.6% | 93.4% | 74.6%
5 | CC1(C)CC2=C3C=C[C@@H]4[C@@]5(C)CCC(=O)C(C)(C)[C@@H]5CC[C@@]4(C)[C@]3(C)CC[C@@]2(C(=O)O)C[C@H]1O | 20.3% | 34.3% | 27.1% | 32.9% | 14.7% | 0.846% (active) | 35.4% | 27%
6 | CNC(=O)c1cc(Oc2ccc3c(c2)sc2nc(-c4ccc(OC)cc4)cn23)ccn1 | 46.4% | 52.4% | 5.17% (active) | 77.7% | 12.9% | 16% | 17.4% | 58.9%
7 | CN(Cc1cc(Br)cc(Br)c1O)Cc1cc(Br)cc(Br)c1O | 42.6% | 57.8% | 52.6% | 24.5% | 17.7% | 7.44% (active) | 38.7% | 42.5%
8 | O=C1Nc2ccccc2/C1=C/c1cccn1C(=O)c1ccc(Cl)s1 | -31.3% (active) | 65% | 89.8% | 56.4% | 12.3% | 34.6% | 54.4% | 4.36% (active)
9 | N=c1c(S(=O)(=O)c2ccccc2)cc2c(=O)n3ccccc3nc2n1CC1CCCO1 (stereo not given) | 104% | 101% | 109% | 96.1% | 106% | 105% | 105% | 108%
10 | CCNc1nc(O)c(/C=C2\C=Nc3ncccc32)s1 | -9.7% (active) | -50.4% (active) | -0.802% (active) | 6.52% (active) | 3.97% (active) | 3.99% (active) | 10.2% | 6.24% (active)
11 | CC[C@]12C=CCN3CC[C@@]4(c5ccc(OC)cc5N(C)[C@H]4[C@@](O)(C(=O)OC)[C@@H]1OC(=O)CCC[P+](c1ccccc1)(c1ccccc1)c1ccccc1)[C@@H]32 | 1.08% (active) | 11% | -21.6% (active) | 17.4% | -3.34% (active) | 8.72% (active) | -22.5% (active) | -27.2% (active)
12 | COc1ccc(-c2ccc(-c3ccc(C(=N)N)nc3)s2)cc1Cl | -28.6% (active) | 77.9% | -90.3% (active) | -79.8% (active) | -70% (active) | -65.5% (active) | -43.8% (active) | -86% (active)
13 | Nc1nc(N)c2c(n1)NC(c1ccc(Cl)cc1)C1CCc3ccccc3C1=N2 (stereo not given) | 52.6% | 83.2% | 44.2% | 63.8% | 24.8% | 31.8% | 75.6% | 55.4%
14 | COc1ccccc1N(C(C)=O)C1=C(Cl)C(=O)c2ccccc2C1=O | -33.1% (active) | -4.47% (active) | -13.3% (active) | -65.2% (active) | 11.8% | -29.1% (active) | 19.5% | -11.4% (active)
15 | C=C(CNCCc1ccc(O)cc1)[C@@H]1CC[C@]2(CO)CC[C@]3(C)[C@H](CC[C@@H]4[C@@]5(C)CCC(=O)C(C)(C)[C@@H]5CC[C@]43C)[C@@H]12 | 42.2% | 79.5% | 2.13% (active) | -49.8% (active) | -1.07% (active) | -86.1% (active) | 17.3% | 1.19% (active)
16 | C=CCC(CCCC)(C(=O)OCC)C(=O)OCC | 107% | 96.7% | 110% | 114% | 93% | 104% | 102% | 108%
17 | Cc1nn(-c2ccccc2)c(N)c1N=C1NC(=O)/C(=C/c2ccc(Br)cc2)S1 | 85.3% | 78.6% | 49.7% | 84.2% | 78.2% | 68% | 111% | 76%
18 | C=C1C(=O)O[C@H]2[C@H]1CC/C(COC(=O)CSCSCC(=O)OC/C1=C/CC[C@@]3(C)O[C@H]3[C@H]3OC(=O)C(=C)[C@@H]3CC1)=C\CC[C@@]1(C)O[C@@H]21 | 20.9% | -5.92% (active) | 26.6% | -9.08% (active) | 16.7% | -24% (active) | 16.5% | 35.1%
19 | FC(F)(F)c1ccc(Cn2cc(CSc3nc4ccccc4s3)nn2)cc1 | 90% | 92.3% | 101% | 98.1% | 92.8% | 98.2% | 104% | 99%
20 | O=C(CSc1nc(-c2ccccc2)cc(=O)[nH]1)Nc1nc(-c2ccccc2)cs1 | 71.8% | 88% | 105% | 107% | 76.9% | 90.3% | 111% | 95.5%
21 | CCCCCCCCCCCCCCCCCC1=NC(C)(C)CN1CC(C)O (stereo not given) | 72.6% | 101% | 50.9% | 3.6% (active) | 42.4% | 7.84% (active) | 75.3% | 44.1%
22 | CN(C)CCCNC(=O)c1cncnc1Nc1ccc(OCc2cccc(F)c2)c(Cl)c1 | -17% (active) | 53.6% | -88.6% (active) | -67.7% (active) | -44% (active) | -82% (active) | 6.05% (active) | -32.1% (active)
23 | N#Cc1cccc(C2C3=C(COC3=O)N(CCO)c3cc4c(cc32)CCC4)c1 (stereo not given) | 68.9% | 33.5% | -32.7% (active) | 21.2% | 23.2% | 8.71% (active) | 12.7% | 11%
24 | N#Cc1cccc(C2C3=C(COC3=O)N(CCO)c3cc4c(cc32)OCO4)c1 (stereo not given) | 20.8% | 38.7% | 0.432% (active) | 16.3% | 22.4% | 17% | 83.5% | 27.9%
25 | CCO/C=N/C1=C(C#N)C(c2ccc(F)cc2)c2sc3c(F)cccc3c2O1 (stereo not given) | 40.6% | 48.5% | -23.7% (active) | 20.6% | 15.7% | 39% | 77% | 32.5%
26 | NS(=O)(=O)c1ccc(NC(=O)/C(=C\c2ccc(Cl)cc2Cl)NC(=O)c2ccccc2)cc1 | 87.5% | 89.1% | 97.7% | 104% | 90.1% | 97.3% | 103% | 102%
27 | Nc1nc(N)c2c(n1)NC(c1cccc(Nc3ccnc4cc(C(F)(F)F)ccc34)c1)CC(c1ccccc1)=N2 (stereo not given) | 83.4% | 114% | -30.4% (active) | 32.4% | 16.9% | 21% | 54.2% | 33.5%
28 | CC/C(Cc1ccccc1)=C(\c1ccc(OCCCN(C)C)cc1)c1ccc(OC(=O)NCc2ccccc2)cc1 | 52.7% | 95% | 77.6% | 14.5% | 15.6% | 10.4% | 70.4% | 72.8%
29 | C=C1C(=O)O[C@H]2[C@H]1CC/C(COC(=O)c1cc3cc(Cl)ccc3[nH]1)=C\CC[C@@]1(C)O[C@@H]21 | -68.2% (active) | -47.4% (active) | -91.7% (active) | -53.1% (active) | -71.7% (active) | -70.4% (active) | -70.5% (active) | -59.8% (active)
30 | NC(=O)c1cccc([C@@H]2O[C@H](CO)[C@@H](O)[C@H]2O)c1 | 85.7% | 90.9% | 106% | 24% | 61.8% | 72.7% | 93.9% | 34.7%
